# From PubChem BioAssay (NCATS)
# Records with an inconclusive call do not appear. Calls of active or inactive are those of the source. Unless noted, calls follow the shape of the dose curve; as a rule, active = well fitted curve in either direction with a large enough effect (not every such curve was filed as active); inconclusive = small, poorly fitted or top-dose-only effect, or another doubt; inactive = flat fitted curve, though single readings scatter.
# Columns and labels:
# [1] = molecular target: Lysosomal acid glucosylceramidase (Homo sapiens) (UniProt P04062); assay: Glucocerebrosidase-p2 (AID 348; in the data active = potency below about 10 µM; also: potency is read from the fitted curve at half-maximal effect); conditions: purified GBA, blue fluorogenic substrate, 40 min
# In short: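 Compounds titrated from 0.6 nM upwards against 0.2 nM enzyme in pH 5.9 citric acid/KH2PO4, taurocholate, tween-20; blue fluorogenic substrate 80 uM, 40 min room temperature, stopped and read Ex 365/Em 440 for AC50.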
# [2] = AP1 Signaling Pathway (AID 357); conditions: ME-180 AP-1-bla reporter, EGF-induced, beta-lactamase ratio, 5 h; at 7.69 µM (top of the series) unless noted;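 also: ME-180 reporter cells stimulated with EGF at its EC50 level; % is scaled to controls: 0 for no effect and ±100 for the full control effect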
# In short: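 Beta-lactamase reporter under AP-1 response element, ME-180 background. Stimulus: EC50 EGF. Compound exposure 5 h, 37 °C. Detection: CCF4, 2.5 h RT, 460/530 nm. Values: AC50 from titration.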
# [3] = Stat Signaling Pathway (AID 446); conditions: ME-180 SIE beta-lactamase reporter, IL-6 stimulated, 5 h; at 7.69 µM (top of the series) unless noted;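 also: ME-180 cervical cancer cells given 40 pM IL-6 alongside compound; SIE-controlled beta-lactamase reporter measured as 460/530 nm FRET emission ratio; % is scaled to controls: 0 for no effect and ±100 for the full control effect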
# In short: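 Reporter line: ME-180 cervical carcinoma, SIE-beta-lactamase. Treatment: compound with 40 pM IL-6, 5 hrs, 37 C, in low-serum OPTI-MEM with 10 mM HEPES pH 7.3. Detection: 460/530 nm fluorescence.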
# [4] = molecular target: Glucocorticoid receptor (Homo sapiens) (UniProt P04150); assay: GR-EFC Redistribution (AID 451; calls by dose curve; also: potency is read from the fitted curve at half-maximal effect); conditions: CHO-K1 GR-EFC translocation, beta-gal luminescence, 2 h
# In short: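 CHO-K1 cells stably expressing nuclear-localized β-gal enzyme acceptor and GR fused C-terminally to the enzyme donor fragment; ligand-driven nuclear translocation restores β-gal by complementation. Compounds titrated up to 46 uM final, 2 h at 37 °C; luminescence read.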
# [5] = molecular target: Mitogen-activated protein kinase 10 (Mus musculus) (UniProt Q61831); assay: JNK3 AlphaScreen Assay (AID 530); conditions: JNK3 lysate, c-Jun phosphorylation; series mostly up to 57.1 µM;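 also: kinase came from lysate of stimulated human HepG2 cells; signal reports phosphorylation of biotinylated GST-cJun 1-79 at Ser73 with 10 µM ATP; % is scaled to controls: 0 for no effect and ±100 for the full control effect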
# In short: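 JNK3 came from HepG2 lysates pre-activated with IL-1beta and TNF-alpha and phosphorylated biotinylated GST-cJun (1-79) at 10 uM ATP, pH 7.6, room temperature. Compounds were titrated. AlphaScreen signal used anti-phospho-cJun (Ser73) antibody.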
# [6] = molecular target: 3',5'-cyclic-AMP phosphodiesterase 4B (Homo sapiens) (UniProt Q07343); assay: qHTS Assay for Inhibitors of PDE-IV (AID 607; active = well fitted activation curve with a large enough effect in the main read-out, with a control signal flat, not every such curve was filed as active; also: % of control where 0% means no effect); conditions: HEK293 ACTOne CNG channel cells, membrane potential fluorescence; series mostly up to 22.9 µM
# In short: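 Cell-based read-out of cAMP via a modified cyclic nucleotide-gated channel and membrane potential dye (535/590 nm) in HEK293 cells expressing PDE4 endogenously. Compounds tested up to 22.9 uM final; 100 uM RO 20-1724 reference.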
# [7] = qHTS Assay for Lipid Storage Modulators (AID 1519; calls by dose curve); conditions: Drosophila S3 cells, BODIPY lipid droplet/cell ratio, laser cytometry, cells loaded with oleic acid; for activity change, negative = inhibition: at 57.5 µM (top of the series)
# In short: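 Cells seeded at 5,000 per well were treated with compounds over a concentration series and loaded with oleic acid (400 uM, as added). Lipid droplet fluorescence (488 nm excitation, 500-530 nm channel) was read by laser-scanning cytometry and normalized to 20 uM Triacsin C.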
# [8] = Primary qHTS for small molecule stabilizers of the endoplasmic reticulum resident proteome: Secreted ER Calcium Modulated Protein (SERCaMP) assay (AID 1508630; active = well fitted curve in the direction sought with a large enough effect; an effect the other way counts as inactive or inconclusive; also: % is scaled to controls: 0 for no effect and ±100 for the full control effect); conditions: SH-SY5Y GLuc-SERCaMP (Gaussia luciferase released on ER calcium loss) secretion, thapsigargin, luminescence; series mostly up to 38.4 µM
# In short: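 GLuc-SERCaMP-expressing SH-SY5Y cells, pretreated 16 h with compound, are challenged with thapsigargin to empty ER calcium stores; after 4 h, coelenterazine is added directly to the medium and luminescence is imaged.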
# [9] = qHTS Assay for Identification of Small Molecule Agonists for Hypoxia Response Element Signaling Pathway (AID 914; active = well fitted activation curve with a large enough effect in the signal ratio, with a control signal flat, not every such curve was filed as active; the % refers to the signal ratio; also: potency is read from the fitted curve at half-maximal effect; as to activation: % of control where 0% means no effect); conditions: ME-180 HRE-bla reporter, beta-lactamase ratio, CoCl2, 17 h; activation: stronger effect = higher value
# In short: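 ME-180 cells carrying an HRE-driven beta-lactamase reporter were treated with compounds in a titration series plus an EC50 level of CoCl2 for 17 h at 37 degrees Celsius; CCF4 readout as the 460nm/530nm ratio gave AC50 values.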
# [10] = molecular target: Cytochrome P450 1A2 (Homo sapiens) (UniProt P05177); assay: p450-cyp1a2 (AID 410; calls by dose curve; also: potency is read from the fitted curve at half-maximal effect); conditions: recombinant CYP1A2, luciferin-ME demethylation, luminescence; series mostly up to 57 µM
# In short: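 Inhibition was calculated relative to 57 uM furafylline (full inhibition). The reaction used human CYP1A2 at 20nM with Luciferin-ME at its Km, 100uM, driven by an NADPH-regenerating system for 60 min at room temperature.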
# [11] = NFAT Signaling Pathway (AID 444); conditions: Jurkat NFAT-bla M1, carbachol, beta-lactamase ratio, 5 h; at 7.69 µM (top of the series) unless noted
# In short: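 Jurkat cells carrying an NFAT-driven β-lactamase reporter and co-transfected muscarinic M1 receptor were treated with compound plus carbachol (1 uM final, an EC50 level) for 5 h at 37 °C. CCF4 loading followed for 1 h at RT; 460/530 nm ratio gave %activity.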
# [12] = molecular target: Glucocorticoid receptor (Homo sapiens) (UniProt P04150); assay: GR-GFP Redistribution (AID 450;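 active = compounds whose dose series gives a full or clear partial fitted curve of increased nuclear translocation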; also: potency is read from the fitted curve at half-maximal effect); conditions: U2OS GR-GFP nuclear translocation, laser cytometry, 2 h
# [13] = molecular target: Cytochrome P450 3A4 (Homo sapiens) (UniProt P08684); assay: qHTS Assay for Activators of Cytochrome P450 3A4 (AID 885; active = well fitted curve in the direction sought with a large enough effect; an effect the other way counts as inactive or inconclusive; also: nearly all actives have a fitted effect of over 65% in size); conditions: recombinant CYP3A4, Luciferin-PPXE luminescence, 60 min; series mostly up to 57.1 µM
# In short: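 Signal was normalized against complete inhibition by 57 uM ketoconazole. The reaction used 20nM CYP3A4 with 25uM Luciferin-PPXE, 10-min compound preincubation and a 60-min NADPH-supported step at RT.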
# [14] = Confirmation and Secondary Assay for Modulators of Hemoglobin Beta Chain Splicing at IVS2 705 locus (AID 930; active = well fitted curve in the direction sought with a large enough effect; an effect the other way counts as inactive or inconclusive;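 also: HeLa cells stably expressing the EGFP-705 splicing reporter; % of control where 0% means no effect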); conditions: HeLa EGFP-705 splicing reporter, GFP fluorescence, 48 h; series mostly up to 38.3 µM
# In short: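 HeLa cells stably carrying EGFP interrupted by mutant beta-globin IVS2-705 intron (CMV-driven) were seeded at 500 cells/well, treated next day with compound for 2 days at 37C; corrected splicing restores EGFP, read as total peak GFP intensity per well.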
# [15] = molecular target: Ubiquitin carboxyl-terminal hydrolase 1 (Homo sapiens) (UniProt O94782); assay: Inhibitors of USP1/UAF1: Pilot qHTS (AID 504865; active = well fitted curve in the direction sought with a large enough effect; an effect the other way counts as inactive or inconclusive;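 also: rhodamine fluorescence freed from ubiquitin-rhodamine substrate followed over time; top concentration of the series differs between compounds; % is scaled to controls: 0 for no effect and ±100 for the full control effect; nearly all actives have a fitted effect of over 35% in size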); conditions: purified USP1/UAF1, Ub-rhodamine cleavage fluorescence; series mostly up to 54.9 µM
# In short: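 In 50mM HEPES pH 7.8 containing 0.5mM EDTA, 1mM TCEP, 0.1 mg/ml BSA and 0.01% Tween-20, 1nM USP1/UAF1 is exposed to compound for 15 min, then Ub-Rho (150nM final) is added and fluorescence is read over time.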
# [16] = measured here: cell count channel max response
# [17] = measured here: lipid channel max response
# Chain of Glucocorticoid receptor (Homo sapiens) (P04150 whole entry, looked up, the tested form may be a part): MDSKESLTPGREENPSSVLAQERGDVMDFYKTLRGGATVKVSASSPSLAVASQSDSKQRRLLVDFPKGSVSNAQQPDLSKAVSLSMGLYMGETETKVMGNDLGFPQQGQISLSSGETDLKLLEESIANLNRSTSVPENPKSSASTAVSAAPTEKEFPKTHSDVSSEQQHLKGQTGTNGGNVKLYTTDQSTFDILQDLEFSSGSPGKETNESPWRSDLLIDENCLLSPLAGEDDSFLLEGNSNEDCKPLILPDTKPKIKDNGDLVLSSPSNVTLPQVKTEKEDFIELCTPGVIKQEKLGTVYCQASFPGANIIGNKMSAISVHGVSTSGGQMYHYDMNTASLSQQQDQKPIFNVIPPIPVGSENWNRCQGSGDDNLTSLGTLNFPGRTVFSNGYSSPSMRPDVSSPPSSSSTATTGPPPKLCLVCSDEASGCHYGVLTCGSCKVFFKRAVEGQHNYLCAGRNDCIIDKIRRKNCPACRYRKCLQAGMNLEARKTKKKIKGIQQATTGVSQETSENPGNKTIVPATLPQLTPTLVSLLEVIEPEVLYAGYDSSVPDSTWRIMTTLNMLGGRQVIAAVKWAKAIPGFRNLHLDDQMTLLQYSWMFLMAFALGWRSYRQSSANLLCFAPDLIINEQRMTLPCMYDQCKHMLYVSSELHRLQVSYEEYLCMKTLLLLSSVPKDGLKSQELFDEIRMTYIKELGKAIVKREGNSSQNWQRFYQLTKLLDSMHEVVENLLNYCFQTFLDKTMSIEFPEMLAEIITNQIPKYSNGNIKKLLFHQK
# Chain of Lysosomal acid glucosylceramidase (Homo sapiens) (P04062 whole entry, looked up): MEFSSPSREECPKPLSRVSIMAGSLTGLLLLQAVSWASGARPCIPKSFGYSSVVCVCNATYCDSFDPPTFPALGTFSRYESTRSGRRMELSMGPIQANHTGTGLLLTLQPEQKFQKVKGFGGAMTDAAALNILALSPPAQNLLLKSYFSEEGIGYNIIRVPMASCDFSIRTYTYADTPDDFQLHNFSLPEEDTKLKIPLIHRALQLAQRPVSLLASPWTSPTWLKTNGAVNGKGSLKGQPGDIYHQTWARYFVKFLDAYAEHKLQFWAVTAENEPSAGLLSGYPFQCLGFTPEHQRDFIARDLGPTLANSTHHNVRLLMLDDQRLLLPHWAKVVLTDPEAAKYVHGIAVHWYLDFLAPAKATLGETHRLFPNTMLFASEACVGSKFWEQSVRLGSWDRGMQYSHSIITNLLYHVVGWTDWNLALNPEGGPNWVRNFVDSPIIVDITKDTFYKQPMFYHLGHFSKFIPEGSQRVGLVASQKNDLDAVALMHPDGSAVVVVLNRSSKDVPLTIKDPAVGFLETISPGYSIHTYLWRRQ
# Chain of Cytochrome P450 3A4 (Homo sapiens) (P08684 whole entry, looked up): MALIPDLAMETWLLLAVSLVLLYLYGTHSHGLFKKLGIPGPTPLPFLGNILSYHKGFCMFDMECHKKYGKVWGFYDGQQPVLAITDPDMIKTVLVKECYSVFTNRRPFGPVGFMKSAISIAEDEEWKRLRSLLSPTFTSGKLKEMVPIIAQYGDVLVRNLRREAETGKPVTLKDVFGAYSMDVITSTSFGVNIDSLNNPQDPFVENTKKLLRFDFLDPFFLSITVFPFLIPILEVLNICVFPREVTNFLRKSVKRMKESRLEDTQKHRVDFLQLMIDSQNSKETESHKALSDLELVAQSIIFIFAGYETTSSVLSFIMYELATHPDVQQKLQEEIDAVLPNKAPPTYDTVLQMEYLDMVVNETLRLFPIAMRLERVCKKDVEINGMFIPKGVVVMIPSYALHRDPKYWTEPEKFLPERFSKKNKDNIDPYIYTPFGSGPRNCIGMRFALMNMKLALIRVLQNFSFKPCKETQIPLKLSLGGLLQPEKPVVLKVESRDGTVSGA
# Chain of 3',5'-cyclic-AMP phosphodiesterase 4B (Homo sapiens) (Q07343 whole entry, looked up): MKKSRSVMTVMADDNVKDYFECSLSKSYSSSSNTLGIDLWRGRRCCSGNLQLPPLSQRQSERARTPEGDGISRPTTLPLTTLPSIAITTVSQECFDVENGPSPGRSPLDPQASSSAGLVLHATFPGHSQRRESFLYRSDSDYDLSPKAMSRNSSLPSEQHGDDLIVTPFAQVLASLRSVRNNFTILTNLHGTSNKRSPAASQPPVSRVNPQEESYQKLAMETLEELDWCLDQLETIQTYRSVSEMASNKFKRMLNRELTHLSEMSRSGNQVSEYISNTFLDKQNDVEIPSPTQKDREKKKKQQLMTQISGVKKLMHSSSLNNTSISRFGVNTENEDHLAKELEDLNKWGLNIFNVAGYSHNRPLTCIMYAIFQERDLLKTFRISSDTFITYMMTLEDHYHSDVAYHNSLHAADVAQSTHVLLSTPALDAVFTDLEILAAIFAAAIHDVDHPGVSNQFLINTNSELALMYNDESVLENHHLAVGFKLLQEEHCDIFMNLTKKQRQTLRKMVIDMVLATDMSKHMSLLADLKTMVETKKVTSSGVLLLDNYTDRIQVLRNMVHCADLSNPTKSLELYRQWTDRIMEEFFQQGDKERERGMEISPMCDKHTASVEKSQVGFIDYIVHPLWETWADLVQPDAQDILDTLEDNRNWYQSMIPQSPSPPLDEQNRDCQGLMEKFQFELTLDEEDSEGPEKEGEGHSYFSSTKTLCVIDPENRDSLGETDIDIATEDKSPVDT
# Chain of Cytochrome P450 1A2 (Homo sapiens) (P05177 whole entry, looked up): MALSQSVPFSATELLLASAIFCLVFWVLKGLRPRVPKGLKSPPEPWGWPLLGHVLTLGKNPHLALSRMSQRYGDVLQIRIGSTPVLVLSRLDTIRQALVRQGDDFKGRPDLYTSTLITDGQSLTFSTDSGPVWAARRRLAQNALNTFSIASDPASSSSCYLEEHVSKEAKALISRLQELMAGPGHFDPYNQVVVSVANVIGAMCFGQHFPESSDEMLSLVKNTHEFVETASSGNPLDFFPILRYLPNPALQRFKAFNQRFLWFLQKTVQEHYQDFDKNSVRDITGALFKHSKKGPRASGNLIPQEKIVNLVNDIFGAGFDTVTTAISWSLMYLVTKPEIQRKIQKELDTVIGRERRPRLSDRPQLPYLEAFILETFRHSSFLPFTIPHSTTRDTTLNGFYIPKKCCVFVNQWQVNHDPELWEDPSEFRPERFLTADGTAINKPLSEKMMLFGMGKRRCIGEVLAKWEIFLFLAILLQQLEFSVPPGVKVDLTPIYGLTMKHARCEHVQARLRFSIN
# Chain of Ubiquitin carboxyl-terminal hydrolase 1 (Homo sapiens) (O94782 whole entry, looked up): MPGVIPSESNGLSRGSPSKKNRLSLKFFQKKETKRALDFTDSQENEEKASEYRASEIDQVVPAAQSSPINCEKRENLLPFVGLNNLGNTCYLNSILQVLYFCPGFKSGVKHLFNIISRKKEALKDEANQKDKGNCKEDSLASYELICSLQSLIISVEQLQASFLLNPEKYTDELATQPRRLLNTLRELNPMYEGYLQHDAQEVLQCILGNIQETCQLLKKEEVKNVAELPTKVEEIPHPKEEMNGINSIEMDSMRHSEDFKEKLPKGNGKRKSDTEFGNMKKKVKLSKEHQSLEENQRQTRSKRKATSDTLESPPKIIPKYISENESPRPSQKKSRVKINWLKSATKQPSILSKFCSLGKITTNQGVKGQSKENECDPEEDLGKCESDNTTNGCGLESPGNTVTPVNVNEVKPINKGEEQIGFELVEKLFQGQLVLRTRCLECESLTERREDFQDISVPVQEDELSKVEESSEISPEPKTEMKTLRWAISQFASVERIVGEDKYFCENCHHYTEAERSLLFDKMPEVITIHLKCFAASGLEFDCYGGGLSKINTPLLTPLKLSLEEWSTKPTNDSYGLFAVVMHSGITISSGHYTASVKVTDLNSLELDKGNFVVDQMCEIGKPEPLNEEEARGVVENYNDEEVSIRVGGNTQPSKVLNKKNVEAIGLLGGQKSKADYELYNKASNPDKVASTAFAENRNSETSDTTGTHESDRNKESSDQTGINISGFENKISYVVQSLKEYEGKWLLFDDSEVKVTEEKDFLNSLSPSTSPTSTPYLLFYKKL
SMILES,Potency [1],"activity change, negative = inhibition [2]","activity, negative = inhibition [3]",Potency [4],Potency [5],Potency [6],"activity change, negative = inhibition [7]","max response [7, 16] [%]","max response [7, 17] [%]",outcome [8],Potency [9],Potency [10],"activity change, negative = inhibition [11]",Potency [12],Potency [13],outcome [14],Potency [15],activation [9]
COc1ccccc1CN1CCC2(CC1)CCN(C(=O)c1ccncc1)CC2,> 11.4 µM (inactive),-13% (inactive),5.76% (inactive),> 46 µM (inactive),inactive,inactive,-0.0628% (inactive),-18.4,-17.2,inactive,,,,,,,,
N#Cc1ccc(CN2CC3(CCN(C(=O)c4cnccn4)CC3)C2)cc1,> 11.4 µM (inactive),-10.3% (inactive),11.6% (inactive),> 46 µM (inactive),inactive,inactive,3.16% (inactive),15,20.2,inactive,3.16 µM (active),,,,,,,
O=C(c1cccc(F)c1)N1CCC2(CCCN(c3ccccn3)C2)CC1,> 11.4 µM (inactive),-14% (inactive),-2.13% (inactive),> 46 µM (inactive),inactive,inactive,6.75% (inactive),9.06,21.3,inactive,,,,,,,,
COCC(=O)N1CCC[C@@]2(CCN(c3ccncc3)C2)C1,> 11.4 µM (inactive),-10.7% (inactive),5.19% (inactive),> 46 µM (inactive),inactive,inactive,1.37% (inactive),-0.218,3.63,inactive,,,,,,,,
O=C(c1cnccn1)N1CCC2(CC1)CCN(c1ccncc1)CC2,> 11.4 µM (inactive),15.7% (inactive),2.83% (inactive),> 46 µM (inactive),inactive,inactive,2.66% (inactive),3.08,8.09,inactive,,,,,,,,
CN(C)Cc1ccccc1-c1ccc2ncnc(N3CCOCC3)c2c1,> 11.4 µM (inactive),,12.4% (inactive),> 46 µM (inactive),inactive,,9.22% (inactive),6.66,17.3,inactive,,15.8 µM (active),2.99% (inactive),> 46 µM (inactive),inactive,inactive,inactive,
Cn1cccc1C(=O)N1CCC2(CCCN(C(=O)Nc3cccc(F)c3)C2)CC1,> 11.4 µM (inactive),-15.3% (inactive),,> 46 µM (inactive),inactive,inactive,5.97% (inactive),-2.38,6.22,inactive,,,,,inactive,,,
O=C(c1ccncc1)N1CCC2(CC1)CN(c1ccccn1)C2,> 11.4 µM (inactive),24.8% (inactive),,> 46 µM (inactive),inactive,inactive,3.6% (inactive),0.68,6.79,inactive,,,,,,,,
CC(=O)N1CCC2(CCCN(Cc3ccc(C#N)cc3)C2)CC1,> 11.4 µM (inactive),1.53% (inactive),6.73% (inactive),> 46 µM (inactive),inactive,inactive,4.86% (inactive),10.3,18.3,inactive,,,,,,,,
COc1ccccc1CN1CCC2(CC1)CCN(C(=O)c1cccc(F)c1)CC2,> 11.4 µM (inactive),-13% (inactive),,> 46 µM (inactive),inactive,inactive,2.42% (inactive),-4.91,-3.6,inactive,,,,,,,,
CC(C)CN1CC2(CCN(S(=O)(=O)c3ccccc3)CC2)C1,> 11.4 µM (inactive),6.33% (inactive),-2.48% (inactive),> 46 µM (inactive),inactive,inactive,-0.648% (inactive),-17.9,-14.3,inactive,,,,,,,,6.29% (inactive)
O=C(c1ccncc1)N1CCC2(CCCN(c3ccccn3)C2)CC1,> 11.4 µM (inactive),-11.7% (inactive),4.12% (inactive),> 46 µM (inactive),inactive,inactive,7.75% (inactive),10.2,19.9,inactive,,,,,,,,
COCC(=O)N1CCC2(CCCN(Cc3ccc(C#N)cc3)C2)CC1,> 11.4 µM (inactive),12.6% (inactive),1.68% (inactive),> 46 µM (inactive),inactive,inactive,4.66% (inactive),-1.66,3.44,inactive,,,,,,,,
Cn1cccc1C(=O)N1CCC2(CCCN(C(c3ccccc3)c3ccccc3)C2)CC1,> 11.4 µM (inactive),,6.33% (inactive),> 46 µM (inactive),inactive,inactive,4.95% (inactive),6.53,18.7,inactive,,12.6 µM (active),,,inactive,,,
O=C(c1csnn1)N1CCC2(CCCN(c3cccc(-c4ccccc4)c3)C2)CC1,> 11.4 µM (inactive),,-5.72% (inactive),> 46 µM (inactive),inactive,inactive,-16.4% (inactive),9.62,-3.2,inactive,,,-13.8% (inactive),,,,,
